Tests used:
Settings in all cases: concentration: 1 μM,replicates: in singlicate; n = 1
[1] = tested on: PIK3C2G
[2] = tested on: PIK3CA
[3] = tested on: PIK3CB
[4] = tested on: PIK3CD
[5] = tested on: PIK3CG
[6] = tested on: T1, PIK4CB
T1 construct: gene PI4KB

[7] = tested on: PIKFYVE
[8] = tested on: PIM1
[9] = tested on: PIM2
[10] = tested on: PIM3
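Note: KINOMEscan kinase panel screen.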

Row | Compound | %Inh [1] [%] | %Inh [2] [%] | %Inh [3] [%] | %Inh [4] [%] | %Inh [5] [%] | %Inh [6] [%] | %Inh [7] [%] | %Inh [8] [%] | %Inh [9] [%] | %Inh [10] [%]
1 | OCCn1cc(-c2cnc3nnn(Cc4ccc5ncccc5c4)c3n2)cn1 | 0 | 0 | 0 | 0 | 0 | 0 | 40 | 1 | 0 | 10
2 | Cn1ccc2ncnc(Oc3ccc(NC(=O)Nc4ccnc(C(F)(F)F)c4)c(Cl)c3)c21 | 13 | 0 | 0 | 0 | 0 | 0 | 7 | 5 | 3 | 0
3 | O=C(Nc1ccccc1)c1cccc(Oc2ccc3nccn3n2)c1 | 6 | 0 | 0 | 11 | 0 | 68 | 0 | 0 | 5 | 0
4 | Cc1ccc2c(-c3ccnc(Nc4ccc(C(F)(F)F)cc4)n3)cnn2n1 [GW819776] | 0 | 2 | 0 | 0 | 48 | 33 | 23 | 10 | 0 | 0
5 | Cc1ccn2nc(-c3ccc(F)cc3)c(-c3ccncc3)c2c1.Cl [GW457859] | 20 | 0 | 0 | 1 | 1 | 0 | 54 | 16 | 0 | 0
6 | CS(=O)(=O)Nc1ccc(-c2ccnc3[nH]ccc23)cc1 [GSK993273] | 3 | 0 | 0 | 8 | 7 | 10 | 0 | 28 | 0 | 12
7 | CC(C)c1nc(-c2cccc(NS(=O)(=O)c3ccccc3)c2)c(-c2ccnc(Nc3ccc4c(c3)CN(C)CC4)n2)s1 [GSK1649598] | 0 | 10 | 11 | 25 | 4 | 33 | 56 | 28 | 0 | 18
8 | C[C@@H]1CNc2c(sc3ccc4nc(-c5ccc(O)cc5)ccc4c23)C(=O)N1 | 28 | 5 | 34 | 39 | 11 | 0 | 18 | 37 | 93.7 | 72
9 | Cc1ccc(Nc2ccnc(Nc3ccc4c(c3)CS(=O)(=O)C4)n2)cc1O.Cl [GW579362] | 42 | 2 | 0 | 0 | 31 | 67 | 0 | 29 | 0 | 5
10 | COC(=O)Nc1nc2cc(Oc3ccc(NC(=O)Nc4cc(C(F)(F)F)ccc4Cl)cc3)ccc2[nH]1.Cl [GW697465] | 0 | 0 | 16 | 4 | 0 | 0 | 20 | 30 | 0 | 22
11 | C[C@@H](Oc1cc(-n2cnc3ccc(-c4ccncc4)cc32)sc1C(N)=O)c1ccccc1Cl [GSK483724] | 6 | 53 | 68 | 87 | 97.7 | 79 | 95.1 | 46 | 64 | 23
12 | CSc1nccc(-c2c(-c3ccc(F)cc3)ncn2CCCN2CCOCC2)n1.Cl [SB-217146] | 0 | 17 | 0 | 0 | 0 | 5 | 14 | 35 | 0 | 9

From publication PMC5540273 (PLoS ONE, 2017)
